Here are results for six sequences from publication PMC11574364.

Common to all, as to assay: protein domain microarray probed with biotinylated miRNA; Domain array: 20 mM Tris-HCl pH 7.4, 200 mM KCl, 0.2 mM EDTA, 0.05% NP40, 2 ug/ul heparin, overnight 4 C. ORF array: PBS pH 7.0 with RNase inhibitor, 100 ng RNA; high values mean tight binding
What all share (settings): ssRNA

Test [1] has as its target hnRNP-P2 (Homo sapiens, UniProt P35637).
Test [2] deals with T1, hnRNP-H2 (Homo sapiens, UniProt P55795).
T1 sequence: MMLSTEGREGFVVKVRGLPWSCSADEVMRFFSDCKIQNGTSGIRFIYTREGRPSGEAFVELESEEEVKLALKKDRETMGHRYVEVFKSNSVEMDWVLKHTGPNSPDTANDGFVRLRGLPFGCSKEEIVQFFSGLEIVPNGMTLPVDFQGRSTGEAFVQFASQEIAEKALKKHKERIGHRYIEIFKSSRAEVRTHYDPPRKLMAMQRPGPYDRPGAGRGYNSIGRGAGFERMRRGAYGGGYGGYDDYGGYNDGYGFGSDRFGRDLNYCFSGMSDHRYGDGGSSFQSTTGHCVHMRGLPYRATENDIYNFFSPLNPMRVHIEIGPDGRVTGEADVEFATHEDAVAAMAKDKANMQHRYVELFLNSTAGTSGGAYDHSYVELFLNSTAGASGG

The target of test [3] is T2, MTHFSD (Homo sapiens, UniProt Q2M296).
T2 sequence: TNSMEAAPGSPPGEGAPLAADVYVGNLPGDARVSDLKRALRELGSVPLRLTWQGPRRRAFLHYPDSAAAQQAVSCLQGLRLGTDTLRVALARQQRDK

Test [4] has as its target IGF2BP3 (Homo sapiens, UniProt O00425).
In test [5] the target is T3, NCBP2L (Homo sapiens, UniProt A6PVI3).
T3 sequence: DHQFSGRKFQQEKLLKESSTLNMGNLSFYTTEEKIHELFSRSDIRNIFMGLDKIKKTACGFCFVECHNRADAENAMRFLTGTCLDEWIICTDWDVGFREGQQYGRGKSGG

Test [6] deals with hnRNP-I(1-2) (Homo sapiens, UniProt P26599).
The target in test [7] is T4, LARP7(1) (Homo sapiens, UniProt Q4G0J3).
T4 sequence: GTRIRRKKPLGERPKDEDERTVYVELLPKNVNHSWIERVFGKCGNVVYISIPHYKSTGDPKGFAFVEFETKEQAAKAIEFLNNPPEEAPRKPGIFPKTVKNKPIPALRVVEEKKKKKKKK

Test [8] deals with CELF5(1-2) (Homo sapiens, UniProt Q8N6W0).
The target of test [9] is EIF4H (Homo sapiens, UniProt Q15056).
Test [10] deals with PABPC1L2A (Homo sapiens, UniProt Q5JQF8).
For test [11], the target named is CELF6(1-2) (Homo sapiens, UniProt Q96J87).
The target in test [12] is T5, hnRNP-D-like (Homo sapiens, UniProt O14979).
T5 sequence: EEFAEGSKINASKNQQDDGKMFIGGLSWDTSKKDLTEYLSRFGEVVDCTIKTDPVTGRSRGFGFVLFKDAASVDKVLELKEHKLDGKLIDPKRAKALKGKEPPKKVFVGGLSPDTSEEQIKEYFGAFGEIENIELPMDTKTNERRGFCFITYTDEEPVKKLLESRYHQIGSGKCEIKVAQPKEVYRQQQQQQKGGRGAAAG

The target of test [13] is IGF2BP2 (Homo sapiens, UniProt Q9Y6M1).
The target in test [14] is NIFK (Homo sapiens, UniProt Q9BYG3).
Test [15] deals with T6, PABPNL1 (Homo sapiens, UniProt A6NDY0).
T6 sequence: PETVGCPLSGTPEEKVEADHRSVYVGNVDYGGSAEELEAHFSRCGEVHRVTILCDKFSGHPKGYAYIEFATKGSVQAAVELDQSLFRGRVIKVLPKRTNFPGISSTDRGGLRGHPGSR

In test [16] the target is PABPC5 (Homo sapiens, UniProt Q96DU9).
The target of test [17] is T7, MYEF2(1-2) (Homo sapiens, UniProt Q9P2K5).
T7 sequence: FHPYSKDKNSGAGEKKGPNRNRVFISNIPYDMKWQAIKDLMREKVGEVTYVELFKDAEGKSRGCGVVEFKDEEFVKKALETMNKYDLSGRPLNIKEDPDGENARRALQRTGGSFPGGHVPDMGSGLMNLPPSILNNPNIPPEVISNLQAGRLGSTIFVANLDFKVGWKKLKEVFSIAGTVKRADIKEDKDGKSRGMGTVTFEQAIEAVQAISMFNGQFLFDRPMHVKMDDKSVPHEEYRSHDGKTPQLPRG

Test [18] addresses T8, CIRBP (Homo sapiens, UniProt Q14011).
T8 sequence: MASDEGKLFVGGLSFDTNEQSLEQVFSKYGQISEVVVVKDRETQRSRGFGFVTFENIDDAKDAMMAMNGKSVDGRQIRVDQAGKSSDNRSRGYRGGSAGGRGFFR

Test [19] has as its target ELAVL4 (Homo sapiens, UniProt P26378).
Test [20] has as its target T9, NCBP2 (Homo sapiens, UniProt P52298).
T9 sequence: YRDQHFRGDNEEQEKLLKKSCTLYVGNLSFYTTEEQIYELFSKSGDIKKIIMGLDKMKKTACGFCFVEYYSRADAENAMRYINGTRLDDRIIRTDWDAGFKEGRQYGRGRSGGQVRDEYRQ

PABPC1L2A, sequence (Q5JQF8 whole entry): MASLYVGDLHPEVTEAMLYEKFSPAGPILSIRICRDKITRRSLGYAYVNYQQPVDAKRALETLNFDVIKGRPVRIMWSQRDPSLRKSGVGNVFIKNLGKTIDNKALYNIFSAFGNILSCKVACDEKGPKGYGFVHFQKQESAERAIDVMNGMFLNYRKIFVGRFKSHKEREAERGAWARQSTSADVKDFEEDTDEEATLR
hnRNP-I(1-2), sequence (P26599 40-280): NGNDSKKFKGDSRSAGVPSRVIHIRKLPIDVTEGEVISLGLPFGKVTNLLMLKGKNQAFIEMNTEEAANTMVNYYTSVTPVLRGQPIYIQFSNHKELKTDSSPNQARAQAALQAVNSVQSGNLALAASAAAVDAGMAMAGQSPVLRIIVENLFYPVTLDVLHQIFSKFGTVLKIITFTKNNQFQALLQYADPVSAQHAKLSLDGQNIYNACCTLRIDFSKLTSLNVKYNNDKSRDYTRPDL
CELF5(1-2), sequence (Q8N6W0 20-233): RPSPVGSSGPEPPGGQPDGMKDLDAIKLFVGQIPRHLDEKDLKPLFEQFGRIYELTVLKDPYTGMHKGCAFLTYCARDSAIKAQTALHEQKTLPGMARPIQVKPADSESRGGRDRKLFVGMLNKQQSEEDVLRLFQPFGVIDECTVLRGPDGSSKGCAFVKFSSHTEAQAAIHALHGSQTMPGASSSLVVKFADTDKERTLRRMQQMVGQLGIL
IGF2BP2, sequence (Q9Y6M1 1-177): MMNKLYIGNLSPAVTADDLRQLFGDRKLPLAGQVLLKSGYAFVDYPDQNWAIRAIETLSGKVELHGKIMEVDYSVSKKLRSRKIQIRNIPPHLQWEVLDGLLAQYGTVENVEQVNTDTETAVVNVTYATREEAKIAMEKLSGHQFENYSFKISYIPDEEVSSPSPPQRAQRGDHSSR
PABPC5, sequence (Q96DU9 whole entry): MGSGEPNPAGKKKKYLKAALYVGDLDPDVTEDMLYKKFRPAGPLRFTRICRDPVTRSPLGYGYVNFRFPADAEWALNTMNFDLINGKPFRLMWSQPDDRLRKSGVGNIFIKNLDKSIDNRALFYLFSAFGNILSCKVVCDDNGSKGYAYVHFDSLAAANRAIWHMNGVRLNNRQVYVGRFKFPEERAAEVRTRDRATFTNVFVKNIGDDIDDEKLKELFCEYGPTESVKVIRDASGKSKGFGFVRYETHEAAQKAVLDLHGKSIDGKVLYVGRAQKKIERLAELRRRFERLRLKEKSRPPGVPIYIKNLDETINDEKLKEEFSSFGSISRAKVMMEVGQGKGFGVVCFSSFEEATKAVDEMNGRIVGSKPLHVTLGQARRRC
IGF2BP3, sequence (O00425 1-176): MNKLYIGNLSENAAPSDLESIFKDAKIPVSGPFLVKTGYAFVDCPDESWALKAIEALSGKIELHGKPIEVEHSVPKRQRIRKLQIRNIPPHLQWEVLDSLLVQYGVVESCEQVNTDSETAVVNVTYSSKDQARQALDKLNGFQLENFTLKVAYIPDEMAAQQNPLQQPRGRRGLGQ
ELAVL4, sequence (P26378 30-385): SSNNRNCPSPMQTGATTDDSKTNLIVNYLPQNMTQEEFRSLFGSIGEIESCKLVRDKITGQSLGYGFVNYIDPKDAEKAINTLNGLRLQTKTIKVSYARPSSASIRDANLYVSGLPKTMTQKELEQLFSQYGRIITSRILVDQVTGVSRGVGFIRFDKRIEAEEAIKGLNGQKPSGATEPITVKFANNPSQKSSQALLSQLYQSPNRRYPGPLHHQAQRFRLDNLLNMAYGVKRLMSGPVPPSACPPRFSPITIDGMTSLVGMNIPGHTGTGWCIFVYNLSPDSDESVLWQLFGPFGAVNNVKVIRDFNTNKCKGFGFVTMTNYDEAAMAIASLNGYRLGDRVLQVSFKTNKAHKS
CELF6(1-2), sequence (Q96J87 21-233): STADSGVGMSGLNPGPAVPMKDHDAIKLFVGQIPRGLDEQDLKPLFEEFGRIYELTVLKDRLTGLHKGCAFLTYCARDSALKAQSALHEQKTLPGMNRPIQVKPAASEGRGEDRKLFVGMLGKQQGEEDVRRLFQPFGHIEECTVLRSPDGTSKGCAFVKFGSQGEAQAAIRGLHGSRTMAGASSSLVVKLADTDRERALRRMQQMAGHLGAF
hnRNP-P2, sequence (P35637 265-390): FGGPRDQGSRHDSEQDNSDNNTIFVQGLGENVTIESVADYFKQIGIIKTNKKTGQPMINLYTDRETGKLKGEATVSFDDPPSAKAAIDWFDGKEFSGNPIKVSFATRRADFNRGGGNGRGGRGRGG

In the case of CAGUGCAAUGAUGAAAGGGCAU, the binding signal in [1] turned out to be 40.3 ± 3.56 fluorescence intensity; in test [2], 944.5 ± 8.38 fluorescence intensity; in [3], 349.3 ± 0.905 fluorescence intensity; in [4], 20.1 ± 2.45 fluorescence intensity; in test [5], 162 ± 7.95 fluorescence intensity; in test [6], 185 ± 5.4 fluorescence intensity. In addition, the binding signal in test [7] is 104 ± 10.5 fluorescence intensity; in test [8], 52.7 ± 5.17 fluorescence intensity; in test [9], 71.2 ± 5.92 fluorescence intensity; in [10] it was 88.7 ± 6.19 fluorescence intensity; in test [11], 105 ± 14.1 fluorescence intensity; in [12] it was 250 ± 14.8 fluorescence intensity. Besides, the binding signal in test [13] came out at 91.7 ± 5.63 fluorescence intensity; in test [14] it was 38.6 ± 4.43 fluorescence intensity; in [15], 2030 ± 144 fluorescence intensity; in [16], 187 ± 8.46 fluorescence intensity; in test [17], 826 ± 53.3 fluorescence intensity; in test [18], 2040 ± 82.9 fluorescence intensity. Besides, in test [19], the binding signal was 1170 ± 66.8 fluorescence intensity.

As for UGAGGUAGUAGGUUGUGUGGUU, the binding signal is 576 ± 71.1 fluorescence intensity in [1]; 727 ± 35.9 fluorescence intensity in test [2]; 439 ± 58.4 fluorescence intensity in test [3]; 36.9 ± 7.82 fluorescence intensity in test [4]; 239 ± 6.08 fluorescence intensity in [5]; 994 ± 33.7 fluorescence intensity in test [6]. Besides, the binding signal was found to be 234 ± 9.55 fluorescence intensity in [7]; 107 ± 9.34 fluorescence intensity in test [8]; 208 ± 18.3 fluorescence intensity in test [9]; 312 ± 42.4 fluorescence intensity in test [10]; 224 ± 12 fluorescence intensity in test [11]; 68.7 ± 13.2 fluorescence intensity in test [20]. The binding signal came out at 751 ± 46.5 fluorescence intensity in test [12]; 60.9 ± 10.8 fluorescence intensity in test [13]; 207 ± 7.23 fluorescence intensity in [14]; 1609 ± 3.14 fluorescence intensity in test [15]; 304 ± 27.6 fluorescence intensity in test [16]; 1050 ± 50.7 fluorescence intensity in [17]. Moreover, the figures for the binding signal in [18] and in test [19] were 2020 ± 38.1 fluorescence intensity and 1510 ± 102 fluorescence intensity, respectively.

For UGAGGUAGUAGGUUGUAUAGUU, the binding signal worked out at 58.1 ± 13.9 fluorescence intensity in test [1]; 258 ± 16.1 fluorescence intensity in test [2]; 133 ± 32.4 fluorescence intensity in [3]; 40.6 ± 4.36 fluorescence intensity in test [5]; 293 ± 83.2 fluorescence intensity in test [6]; 35.35 ± 0.0495 fluorescence intensity in test [7]. The binding signal in test [8] was 24.4 ± 2.19 fluorescence intensity; in test [9], 31.8 ± 3.73 fluorescence intensity; in [10], 46.3 ± 9.23 fluorescence intensity; in [11], 28.4 ± 3.05 fluorescence intensity; in test [12], 288 ± 15.7 fluorescence intensity; in test [13], 28.3 ± 5.47 fluorescence intensity. Besides, the binding signal in [14] came to 23 ± 0.658 fluorescence intensity; in test [15], 531 ± 16.5 fluorescence intensity; in test [16], 52 ± 3.7 fluorescence intensity; in test [17] it was 228 ± 4.88 fluorescence intensity; in test [18], 1010 ± 76.7 fluorescence intensity; in [19], 725 ± 56.5 fluorescence intensity.

Regarding UGAGGUAGUAGGUUGUAUGGUU, the binding signal stood at 441 ± 19.8 fluorescence intensity in test [1]; 663 ± 15.2 fluorescence intensity in test [2]; 488 ± 22.1 fluorescence intensity in test [3]; 22.9 ± 3.19 fluorescence intensity in test [4]; 180 ± 10.2 fluorescence intensity in test [5]; 911 ± 32.3 fluorescence intensity in test [6]. The binding signal in [7] turned out to be 153.2 ± 0.424 fluorescence intensity; in test [8], 48 ± 2.14 fluorescence intensity; in test [9], 93.9 ± 8.49 fluorescence intensity; in [10], 240 ± 13.7 fluorescence intensity; in test [11] it was 89.8 ± 3.29 fluorescence intensity; in test [20], 66.8 ± 8.78 fluorescence intensity. In addition, the binding signal in test [12] worked out at 741 ± 27.9 fluorescence intensity; in [13], 49.2 ± 7.44 fluorescence intensity; in [14], 138 ± 7.4 fluorescence intensity; in [15], 1110 ± 57.4 fluorescence intensity; in [16] it was 291 ± 13.4 fluorescence intensity; in test [17], 789 ± 41.9 fluorescence intensity. Besides, the binding signal is 1980 ± 32.4 fluorescence intensity in test [18] and 1450 ± 42.8 fluorescence intensity in test [19].

With AGAGGUAGUAGGUUGCAUAGUU, the binding signal in test [1] amounted to 131 ± 2.9 fluorescence intensity; in test [2] it was 907 ± 16.1 fluorescence intensity; in test [3], 716 ± 48.4 fluorescence intensity; in test [4] it was 46.2 ± 3.19 fluorescence intensity; in test [5] it was 202 ± 9.81 fluorescence intensity; in [6], 1010 ± 92.8 fluorescence intensity. Further, the binding signal stood at 137 ± 1.39 fluorescence intensity in test [7]; 56.1 ± 4.7 fluorescence intensity in [8]; 115 ± 9.98 fluorescence intensity in [9]; 179 ± 20.3 fluorescence intensity in [10]; 88.4 ± 8.85 fluorescence intensity in test [11]; 29.2 ± 11.8 fluorescence intensity in test [20]. For the same sequence, the binding signal in [12] amounted to 601 ± 9.77 fluorescence intensity; in test [13], 130 ± 20.3 fluorescence intensity; in test [14], 81.96 ± 0.608 fluorescence intensity; in test [15] it was 1510 ± 38.3 fluorescence intensity; in [16], 351 ± 14.6 fluorescence intensity; in [17], 1130 ± 77.2 fluorescence intensity. Also, the binding signal in test [18] amounted to 2620 ± 43 fluorescence intensity; in test [19], 1830 ± 31 fluorescence intensity.

UAGCUUAUCAGACUGAUGUUGA: the binding signal in test [2] stood at 20 ± 0.509 fluorescence intensity; in test [3], 42.6 ± 13.9 fluorescence intensity; in [5], 43.9 ± 1.85 fluorescence intensity; in [6] it was 72.7 ± 35.4 fluorescence intensity; in test [11] it was 32.2 ± 4.03 fluorescence intensity; in [12] it was 40.3 ± 4.07 fluorescence intensity. Also, the binding signal in [13] turned out to be 21.5 ± 2.16 fluorescence intensity; in test [15], 322 ± 10.4 fluorescence intensity; in test [17], 393 ± 6.4 fluorescence intensity; in test [18] it was 801 ± 174 fluorescence intensity; in test [19], 825 ± 34.8 fluorescence intensity.
